According to PubChem BioAssay (NCATS):
Results filed as inconclusive are left out. The list shows a part of the results. The source made the active and inactive calls. Unless noted, calls follow the shape of the dose curve; as a rule, active = well fitted curve in the direction sought with a large enough effect; inconclusive = small, poorly fitted or top-dose-only effect, or another doubt; inactive = no such curve, though single readings can be large; an effect the other way counts as inactive or inconclusive.

Columns and labels:
[1] = qHTS assay for small molecule antagonists of retinoid X receptor alpha signaling (AID 588546; active = well fitted inhibition curve with a large enough effect in the signal ratio, with a control signal flat, not every such curve was filed as active; the % refers to the signal ratio;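 also: cells stimulated with 9-cis-retinoic acid as agonist; % is scaled to controls: 0 for no effect and ±100 for the full control effect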); conditions: HEK293T RXRa-UAS-bla, beta-lactamase ratio, antagonist mode; measured here: W530 green channel, cytotoxicity proxy
Summary of the method: (§1)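 Beta-lactamase reporter inhibition, read as CCF4 fluorescence ratio (ex 405, em 460/530 nm) after 2 h at RT. HEK293T UAS-bla cells, 2500/well, were stimulated with 9-cis-RA at 500 or 100 nM final alongside test compound for 18 h at 37 C.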

[2] = molecular target: Retinoic acid receptor RXR-alpha (Homo sapiens) (UniProt P19793); test: as above; conditions: HEK293T RXRa-UAS-bla, beta-lactamase ratio, antagonist mode
Summary of the method: as §1

[3] = qHTS assay for small molecule agonists of the antioxidant response element (ARE) signaling pathway (AID 651741; active = well fitted activation curve with a large enough effect in the signal ratio; the % refers to the signal ratio; also: % of control where 0% means no effect); conditions: HepG2 ARE-bla reporter, beta-lactamase FRET ratio, 16 h; series mostly up to 96 µM
Summary of the method: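 ARE-bla HepG2 cells (beta-lactamase reporter under ARE control) were plated at 2,000 cells/well, preincubated 5 h at 37 C/5% CO2, then treated with DMSO-dissolved compounds for 16 h at 37 C; LiveBLAzer B/G FRET substrate added, fluorescence read after 2 h at room temperature.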

[4] = qHTS assay for small molecule activators of the nuclear factor-kappa B (NF-kB) signaling pathway (AID 651749; active = well fitted activation curve with a large enough effect in the signal ratio; the % refers to the signal ratio; also: % of control where 0% means no effect); conditions: NF-kB-bla ME-180 cells, beta-lactamase FRET ratio, 16 h; stronger effect = higher value
Summary of the method: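 ME-180 cells stably carrying a beta-lactamase reporter under an NF-kB response element were exposed to compound or DMSO vehicle for 16 hr at 37C, 5% CO2. Pathway activation was read by FRET, since reporter expression disrupts FRET.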

[5] = qHTS assay for environmental chemicals that activate the Aryl hydrocarbon Receptor (AhR) signaling pathway (AID 651777); conditions: 1A2-DRE human hepatoma cells, luciferase, 24 h; activation: stronger effect = higher value; also: % of control where 0% means no effect; nearly all actives have a fitted effect of over 15% in size
Summary of the method: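 Concentration–response screening used 1,200 1A2-DRE cells per well, 24 hr compound exposure (37 C, 5% CO2), and One-Glo luminescence as the AhR-driven CYP1A2 reporter signal.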

[6] = molecular target: Peroxisome proliferator-activated receptor alpha (Homo sapiens) (UniProt Q07869); test: qHTS assay for small molecule agonists of the peroxisome proliferator-activated receptor alpha (PPARalpha) signaling pathway (AID 651778); conditions: PathHunter PPARalpha complementation, chemiluminescence, 6 h; max response: stronger effect = higher value; also: % of control where 0% means no effect
Sequence of Peroxisome proliferator-activated receptor alpha (Homo sapiens) (Q07869 whole entry, looked up): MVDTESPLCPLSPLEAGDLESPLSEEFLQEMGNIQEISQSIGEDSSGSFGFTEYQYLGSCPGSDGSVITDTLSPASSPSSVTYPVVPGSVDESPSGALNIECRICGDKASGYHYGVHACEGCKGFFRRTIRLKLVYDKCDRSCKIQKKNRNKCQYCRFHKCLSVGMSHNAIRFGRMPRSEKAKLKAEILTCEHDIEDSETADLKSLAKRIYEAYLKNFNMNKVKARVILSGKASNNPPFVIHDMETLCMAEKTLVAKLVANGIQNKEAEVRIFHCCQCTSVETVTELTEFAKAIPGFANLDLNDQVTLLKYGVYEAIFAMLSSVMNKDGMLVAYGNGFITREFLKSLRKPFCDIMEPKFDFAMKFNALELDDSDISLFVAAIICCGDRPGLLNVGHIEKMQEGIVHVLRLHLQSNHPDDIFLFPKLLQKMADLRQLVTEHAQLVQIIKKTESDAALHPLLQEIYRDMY
Summary of the method: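 Cells plated at 2,000/well and held overnight at 37 C, 5% CO2, then compound added by pin tool for 6 hr; after PathHunter detection reagent and 60 min at room temperature, chemiluminescence from enzyme complementation was read.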

[7] = qHTS assay for small molecule agonists of the antioxidant response element (ARE) signaling pathway measured by Nrf2-dependant transcriptional activity (AID 720636; active = well fitted curve in the direction sought with a large enough effect in the repeat runs; an effect the other way counts as inactive or inconclusive;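 also: HepG2 cells with an ARE-driven luciferase reporter; % of control where 0% means no effect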); conditions: ARE-luc HepG2, Nrf2 luciferase reporter, 16 h; series mostly up to 92.4 µM
Summary of the method: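 Attachment 6 hr at 37 C, then compound versus DMSO vehicle for 16 hr in ARE-luc HepG2 cells (1% dialyzed FBS); luminescence recorded 30 min after ONE-Glo addition at room temperature.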

[8] = qHTS assay for small molecule agonists of the antioxidant response element (ARE) signaling pathway measured by Nrf2-dependant transcriptional activity - cell viability counter screen (AID 720653; active = well fitted curve in the direction sought with a large enough effect in the repeat runs; an effect the other way counts as inactive or inconclusive; also: % is scaled to controls: 0 for no effect and ±100 for the full control effect); conditions: ARE-bla HepG2 viability, CellTiter-Glo ATP luminescence, 16 h; max response: stronger effect = lower value
Summary of the method: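 ARE-bla HepG2 cells (2,000/well) rested 5 hrs at 37C/5% CO2, then exposed to compounds in DMSO for 16 hrs. Viability was read in the same wells as intracellular ATP by luminescence, 30 min at room temperature after reagent addition.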

[9] = qHTS assay for cell viability of HEK293 cells (AID 743288); conditions: ATP luminescence (CellTiter-Glo), 18 h; max response: stronger effect = lower value; also: % is scaled to controls: 0 for no effect and ±100 for the full control effect; nearly all actives have a fitted effect of over 50% in size
Summary of the method: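 Parental HEK293 cells, 2,000 per well, preincubated at least 5 h at 37 C, then exposed to compounds in DMSO for 18 h at 37 C. Viability by CellTiter-Glo ATP luminescence after 30 min at room temperature.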

[10] = qHTS assay for cell viability of the p53RE-bla HCT-116 cell line (AID 743292); conditions: p53RE-bla HCT-116 viability, ATP luminescence, 16 h; series mostly up to 95 µM; also: % is scaled to controls: 0 for no effect and ±100 for the full control effect; nearly all actives have a fitted effect of over 55% in size
Summary of the method: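 Compound-exposed HCT-116 (p53RE-bla) cells, 4,000 per well, were kept 16 h at 37 C following a 5 h preincubation. Cell number was estimated from total ATP by CellTiter-Glo luminescence read after 30 min at room temperature.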

[11] = molecular target: Nuclear receptor subfamily 1 group I member 2 (Rattus norvegicus) (UniProt Q9R1A7); test: qHTS assay for small molecule activators of the rat pregnane X receptor (rPXR) signaling pathway (AID 651751; call rule not given here; also: 0% is about no effect); conditions: rPXR reporter cells, luciferase (One-Glo), 24 h
Sequence of Nuclear receptor subfamily 1 group I member 2 (Rattus norvegicus) (Q9R1A7 whole entry, looked up): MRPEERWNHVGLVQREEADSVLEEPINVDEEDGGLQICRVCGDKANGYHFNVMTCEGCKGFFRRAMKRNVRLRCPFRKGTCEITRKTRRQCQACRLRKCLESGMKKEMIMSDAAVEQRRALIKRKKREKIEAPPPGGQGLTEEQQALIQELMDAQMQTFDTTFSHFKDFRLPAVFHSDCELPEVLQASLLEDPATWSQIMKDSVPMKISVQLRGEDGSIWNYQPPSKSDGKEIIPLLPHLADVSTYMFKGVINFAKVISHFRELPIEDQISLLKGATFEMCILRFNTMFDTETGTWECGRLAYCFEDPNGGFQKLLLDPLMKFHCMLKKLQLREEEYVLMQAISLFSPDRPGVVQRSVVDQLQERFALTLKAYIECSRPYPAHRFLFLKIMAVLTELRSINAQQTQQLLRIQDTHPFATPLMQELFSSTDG

[12] = qHTS assay for small molecule activators of the human pregnane X receptor (PXR) signaling pathway (AID 720659; call rule not given here; also: 0% is about no effect); conditions: DPX-2 HepG2 CYP3A4-luciferase, 24 h; series mostly up to 92.3 µM
[13] = molecular target: Phosphoglycerate kinase, glycosomal (Trypanosoma brucei brucei) (UniProt P07378); test: qHTS for inhibitors of Phosphogylcerate Kinase: Hit Validation Screen (AID 686980); conditions: TbPGK coupled GAPDH assay, Kinase-Glo luminescence; also: potency is read from the fitted curve at half-maximal effect; nearly all actives have a fitted effect of over 65% in size
Summary of the method: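 Luminescent ATP detection (Kinase-Glo Plus) follows a 60-minute room-temperature incubation, with wells lacking PGK as controls. Buffer: 100 mM TEA (pH 7.6), 5 mM MgCl2, 0.01% Tween-20. Coupling enzyme GAPDH (100 nM final) supplies unstable 1,3-BPG in-well.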

[14] = molecular target: DNA polymerase iota (Homo sapiens) (UniProt Q9UNA4); test: qHTS for Inhibitors of Polymerase Iota: Confirmatory Assay for Cherry-picked Compounds (AID 720496); conditions: Pol iota primer extension, TAMRA/BHQ fluorescence; also: potency is read from the fitted curve at half-maximal effect
Summary of the method: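 Buffer-only wells, without enzyme, serve as negative control. Test wells hold 10 nM Pol iota preincubated 15 min with compound before 50 nM final fluorogenic DNA substrate is added; signal is read at 0 and 10 min.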

[15] = molecular target: Bifunctional 3'-5' exonuclease/ATP-dependent helicase WRN (Homo sapiens) (UniProt Q14191); test: qHTS for Inhibitors of WRN Helicase: Confirmatory Assay for Cherry-picked Compounds. (AID 720497); conditions: WRN helicase DNA unwinding, fluorescence kinetic; also: potency is read from the fitted curve at half-maximal effect; nearly all actives have a fitted effect of over 65% in size
Sequence of Bifunctional 3'-5' exonuclease/ATP-dependent helicase WRN (Homo sapiens) (Q14191 whole entry, looked up): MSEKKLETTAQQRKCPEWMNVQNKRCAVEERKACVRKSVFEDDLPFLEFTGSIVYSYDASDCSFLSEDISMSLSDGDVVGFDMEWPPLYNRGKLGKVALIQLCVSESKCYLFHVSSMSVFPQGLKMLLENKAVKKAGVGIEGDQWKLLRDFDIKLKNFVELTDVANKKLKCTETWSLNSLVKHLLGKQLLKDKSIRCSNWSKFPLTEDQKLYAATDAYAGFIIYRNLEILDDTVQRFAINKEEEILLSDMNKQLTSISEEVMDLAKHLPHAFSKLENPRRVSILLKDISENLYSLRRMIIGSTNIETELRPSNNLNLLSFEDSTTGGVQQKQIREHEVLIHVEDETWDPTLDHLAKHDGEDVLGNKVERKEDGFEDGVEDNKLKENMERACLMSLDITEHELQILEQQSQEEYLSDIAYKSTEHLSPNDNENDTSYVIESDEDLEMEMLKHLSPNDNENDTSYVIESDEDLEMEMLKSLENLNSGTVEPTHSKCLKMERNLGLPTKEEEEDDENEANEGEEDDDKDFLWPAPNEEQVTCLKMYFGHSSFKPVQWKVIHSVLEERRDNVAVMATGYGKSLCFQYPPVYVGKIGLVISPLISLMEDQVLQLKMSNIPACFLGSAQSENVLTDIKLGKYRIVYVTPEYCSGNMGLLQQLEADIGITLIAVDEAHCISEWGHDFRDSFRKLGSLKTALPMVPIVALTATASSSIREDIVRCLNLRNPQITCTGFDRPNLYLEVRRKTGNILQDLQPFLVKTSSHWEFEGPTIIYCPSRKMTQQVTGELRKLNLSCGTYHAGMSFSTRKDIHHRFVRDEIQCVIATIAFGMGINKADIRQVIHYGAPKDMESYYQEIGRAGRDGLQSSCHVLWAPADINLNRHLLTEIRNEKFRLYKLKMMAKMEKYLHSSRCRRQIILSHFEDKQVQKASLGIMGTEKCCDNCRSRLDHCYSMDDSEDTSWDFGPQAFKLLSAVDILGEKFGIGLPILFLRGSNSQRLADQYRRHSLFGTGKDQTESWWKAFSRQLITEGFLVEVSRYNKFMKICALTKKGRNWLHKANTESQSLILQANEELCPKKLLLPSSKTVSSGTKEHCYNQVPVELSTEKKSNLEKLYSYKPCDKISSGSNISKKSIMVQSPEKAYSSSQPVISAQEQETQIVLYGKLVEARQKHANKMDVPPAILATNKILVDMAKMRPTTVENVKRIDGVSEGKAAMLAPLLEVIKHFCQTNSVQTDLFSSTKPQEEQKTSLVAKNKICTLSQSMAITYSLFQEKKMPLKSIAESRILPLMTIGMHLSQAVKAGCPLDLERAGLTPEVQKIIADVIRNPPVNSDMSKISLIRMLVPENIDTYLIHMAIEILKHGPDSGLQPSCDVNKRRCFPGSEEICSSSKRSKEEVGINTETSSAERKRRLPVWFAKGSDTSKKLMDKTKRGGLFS
Summary of the method: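 WRN (20 nM) was preincubated 15 min at RT with compound, then started with 100 nM forked duplex oligonucleotide and 2 mM ATP. Unwinding was read kinetically by red fluorescence (ex 525/em 598 nm), normalized to enzyme-free and uninhibited controls.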

[16] = qHTS for Inhibitors of WRN Helicase: Thiazole Orange DNA Binding Counterscreen (AID 720499); conditions: thiazole orange DNA binding displacement, fluorescence; series mostly up to 57.1 µM;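 also: drop in dye fluorescence marks compound binding to DNA; % is scaled to controls: 0 for no effect and ±100 for the full control effect; nearly all actives have a fitted effect of over 60% in size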
Summary of the method: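 Thiazole orange displacement counterscreen: compounds added to 50 nM unlabeled DNA with 100 nM ThO. Fluorescence (ex 480, em 530 nm) read after 15 min at room temperature; activity flags nonspecific DNA binding.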

[17] = molecular target: DNA polymerase kappa (Homo sapiens) (UniProt Q9UBT6); test: qHTS for Inhibitors of Polymerase Kappa: Confirmatory Assay for Cherry-picked Compounds (AID 720501); conditions: purified Pol-kappa, fluorescent strand-displacement substrate; also: potency is read from the fitted curve at half-maximal effect
Sequence of DNA polymerase kappa (Homo sapiens) (Q9UBT6 whole entry, looked up): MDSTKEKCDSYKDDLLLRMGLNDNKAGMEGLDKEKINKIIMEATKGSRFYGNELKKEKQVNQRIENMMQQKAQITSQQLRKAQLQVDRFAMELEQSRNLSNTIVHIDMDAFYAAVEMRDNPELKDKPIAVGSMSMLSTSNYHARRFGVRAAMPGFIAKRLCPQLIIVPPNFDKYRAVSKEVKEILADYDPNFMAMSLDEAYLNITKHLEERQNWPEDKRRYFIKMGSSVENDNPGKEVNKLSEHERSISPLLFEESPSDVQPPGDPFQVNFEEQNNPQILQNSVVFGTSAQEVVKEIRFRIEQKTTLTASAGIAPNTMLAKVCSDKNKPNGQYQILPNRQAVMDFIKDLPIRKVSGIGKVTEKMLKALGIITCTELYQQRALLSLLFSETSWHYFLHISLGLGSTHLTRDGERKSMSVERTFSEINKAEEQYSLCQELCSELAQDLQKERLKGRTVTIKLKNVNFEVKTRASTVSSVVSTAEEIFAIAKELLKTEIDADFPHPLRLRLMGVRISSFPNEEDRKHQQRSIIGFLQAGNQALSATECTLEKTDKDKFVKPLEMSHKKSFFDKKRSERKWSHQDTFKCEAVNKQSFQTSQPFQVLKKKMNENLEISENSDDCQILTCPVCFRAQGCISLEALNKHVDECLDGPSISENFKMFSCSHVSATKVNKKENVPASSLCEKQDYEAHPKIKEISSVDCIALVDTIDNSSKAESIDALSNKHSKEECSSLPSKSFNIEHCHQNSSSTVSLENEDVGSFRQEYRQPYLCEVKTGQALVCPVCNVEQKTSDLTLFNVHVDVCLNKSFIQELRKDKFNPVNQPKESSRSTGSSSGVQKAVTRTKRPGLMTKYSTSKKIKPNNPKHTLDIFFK
Summary of the method: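 Human Pol-kappa, dispensed at 10 nM, was preincubated with compounds for 15 min at room temperature. Reactions were started with primer/template substrate (50 nM final) carrying a TAMRA reporter strand and BHQ-2-quenched template, and fluorescence (ex 525/em 598 nm) was read at 0 and 10 min.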

[18] = molecular target: RecQ-like DNA helicase BLM (Homo sapiens) (UniProt P54132); test: qHTS for Inhibitors of WRN Helicase: BLM Helicase Counterscreen for WRN Inhibitors (AID 720503); conditions: Recombinant BLM helicase DNA unwinding, red fluorescence; also: potency is read from the fitted curve at half-maximal effect; nearly all actives have a fitted effect of over 60% in size
Sequence of RecQ-like DNA helicase BLM (Homo sapiens) (P54132 whole entry, looked up): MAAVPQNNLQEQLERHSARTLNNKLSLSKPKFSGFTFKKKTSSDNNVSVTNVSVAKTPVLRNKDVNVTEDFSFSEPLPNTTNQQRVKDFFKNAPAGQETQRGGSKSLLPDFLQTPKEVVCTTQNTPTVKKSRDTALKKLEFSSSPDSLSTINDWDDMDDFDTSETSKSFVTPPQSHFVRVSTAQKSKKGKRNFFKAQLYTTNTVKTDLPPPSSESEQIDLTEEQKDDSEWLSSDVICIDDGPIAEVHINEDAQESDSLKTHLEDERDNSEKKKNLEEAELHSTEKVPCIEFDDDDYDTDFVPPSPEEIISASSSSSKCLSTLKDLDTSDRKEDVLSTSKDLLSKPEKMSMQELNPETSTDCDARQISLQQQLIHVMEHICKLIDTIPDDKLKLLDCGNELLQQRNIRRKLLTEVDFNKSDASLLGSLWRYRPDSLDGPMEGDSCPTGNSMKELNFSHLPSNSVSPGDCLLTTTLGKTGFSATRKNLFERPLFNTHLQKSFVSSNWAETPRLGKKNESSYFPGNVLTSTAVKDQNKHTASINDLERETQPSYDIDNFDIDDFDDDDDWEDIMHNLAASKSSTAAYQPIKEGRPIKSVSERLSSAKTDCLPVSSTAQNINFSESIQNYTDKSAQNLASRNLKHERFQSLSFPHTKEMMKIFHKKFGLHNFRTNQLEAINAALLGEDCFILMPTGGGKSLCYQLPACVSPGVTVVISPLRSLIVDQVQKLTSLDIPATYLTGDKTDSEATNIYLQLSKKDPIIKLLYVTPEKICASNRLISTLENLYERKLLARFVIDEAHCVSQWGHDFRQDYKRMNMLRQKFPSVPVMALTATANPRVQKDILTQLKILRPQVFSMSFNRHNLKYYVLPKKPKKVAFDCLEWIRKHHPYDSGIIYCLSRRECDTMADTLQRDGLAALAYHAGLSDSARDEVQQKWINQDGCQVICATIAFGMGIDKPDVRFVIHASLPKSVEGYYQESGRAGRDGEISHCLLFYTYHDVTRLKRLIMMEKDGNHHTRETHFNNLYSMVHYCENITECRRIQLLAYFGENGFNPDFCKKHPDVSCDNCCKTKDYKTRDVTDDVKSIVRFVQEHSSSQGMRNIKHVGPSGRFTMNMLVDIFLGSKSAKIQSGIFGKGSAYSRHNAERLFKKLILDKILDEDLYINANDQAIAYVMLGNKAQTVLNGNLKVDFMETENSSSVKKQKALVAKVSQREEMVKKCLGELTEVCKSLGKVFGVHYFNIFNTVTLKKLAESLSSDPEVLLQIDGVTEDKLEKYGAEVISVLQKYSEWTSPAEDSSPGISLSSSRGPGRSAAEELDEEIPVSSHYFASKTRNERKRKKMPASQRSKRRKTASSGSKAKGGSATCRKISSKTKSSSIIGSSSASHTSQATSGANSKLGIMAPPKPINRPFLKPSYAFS
Summary of the method: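 1 nM BLM, Tris pH 8.0/NaCl/MgCl2/DTT/Tween-20; cpd preinc 15 min RT; start w/ 100 nM DNA + 2 mM ATP final; fluorescence (ex 525/em 598) two reads 15 min apart; normalized to enzyme-free and DMSO controls.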

[19] = molecular target: Tumor susceptibility gene 101 protein (Homo sapiens) (UniProt Q99816); test: qHTS Assay for Iinhibitors of HIV-1 Budding by Blocking the Interaction of PTAP/TSG101: Hit Validation (AID 651600); conditions: PTAP peptide/TSG101 UEV interaction, biochemical assay; series mostly up to 57.5 µM; also: % is scaled to controls: 0 for no effect and ±100 for the full control effect; nearly all actives have a fitted effect of over 70% in size
Sequence of Tumor susceptibility gene 101 protein (Homo sapiens) (Q99816 whole entry, looked up, the tested form may be a part): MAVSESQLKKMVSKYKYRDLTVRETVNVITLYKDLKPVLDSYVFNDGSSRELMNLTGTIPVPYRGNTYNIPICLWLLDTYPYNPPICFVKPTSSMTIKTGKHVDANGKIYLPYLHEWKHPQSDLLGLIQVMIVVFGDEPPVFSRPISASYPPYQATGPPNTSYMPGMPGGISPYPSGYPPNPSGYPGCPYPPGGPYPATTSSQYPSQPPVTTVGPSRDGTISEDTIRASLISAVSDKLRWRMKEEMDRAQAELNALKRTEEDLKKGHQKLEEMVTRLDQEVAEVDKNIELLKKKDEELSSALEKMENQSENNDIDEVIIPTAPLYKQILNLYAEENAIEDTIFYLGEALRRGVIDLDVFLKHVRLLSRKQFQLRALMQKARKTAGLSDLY
Summary of the method: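 Fluorescence polarization binding assay: Tsg101 binding domain (10 uM) mixed with compounds and FITC-labeled PTAP peptide (50 nM) in HEPES pH 7.5, 0.15 M NaCl, 0.01% Tween 20, EDTA, TCEP; 20 min at r.t.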

[20] = molecular target: Mitogen-activated protein kinase 10 (Mus musculus) (UniProt Q61831); test: JNK3 AlphaScreen Assay (AID 530; active = well fitted curve in either direction with a large enough effect, not every such curve was filed as active;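 also: kinase came from lysate of stimulated human HepG2 cells; signal reports phosphorylation of biotinylated GST-cJun 1-79 at Ser73 with 10 µM ATP; % is scaled to controls: 0 for no effect and ±100 for the full control effect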); conditions: JNK3 lysate, c-Jun phosphorylation; series mostly up to 57.1 µM
Summary of the method: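 JNK3 came from HepG2 lysates pre-activated with IL-1beta and TNF-alpha and phosphorylated biotinylated GST-cJun (1-79) at 10 uM ATP, pH 7.6, room temperature. Compounds were titrated. AlphaScreen signal used anti-phospho-cJun (Ser73) antibody.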

CC1CCC(C(C)C)C(O)C1 (stereo not given)
-12.2%: max response [1]
inactive: max response [2] 5.79% | Potency [3] | activation [4] -2.43% | activation [5] -1.72% | max response [6] -0.619% | Potency [7] | max response [8] 1.08% | max response [9] -1.68% | Potency [10] | max response [11] -4.79% | outcome [12]

COc1ccc(-c2nc3c(c(SCC(=O)Nc4ccc(C(=O)O)cc4)n2)Cc2ccccc2O3)cc1
inactive: outcome [16]
active: Potency [13] 3.26 µM | Potency [14] 4.23 µM | Potency [15] 7.64 µM | Potency [17] 2.67 µM | Potency [18] 3.04 µM

COc1cccc2c1C(=O)c1c(O)c3c(c(O)c1C2=O)C[C@@](O)(C(=O)CO)C[C@@H]3OC1CC(N)C(O)C(C)O1 (stereo not given in full)
inactive: Potency [19]

Clc1ccc(CS[C@@H](Cn2ccnc2)c2ccc(Cl)cc2Cl)cc1
inactive: Potency [20]
